# Data: PubChem BioAssay (NCATS)
# Several values for one entry are separate records, joined by “and”; a condition that tells them apart may be missing. Equal entries are not always repeated. Inconclusive results are not listed. Where a call stands in place of a potency, no number is given. Unmarked numbers belong to inactive results. Activity calls are given as the source filed them. Calls follow the shape of the dose curve; as a rule, active = well fitted inhibition curve with a large enough effect; inconclusive = small, poorly fitted or top-dose-only effect; inactive = flat fitted curve, though single readings scatter.
# Key:
# PC15 = experiment: qHTS profiling for inhibitors of Plasmodium falciparum proliferation (AID 504749); conditions: P. falciparum in erythrocytes, SYBR Green DNA, 72 h; series mostly up to 28.7 µM
# Outline: (§1)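 Infected RBCs, 0.3% parasitemia/2.5% Hct final; cpd 72 h, 37 C, 5% CO2; lysis buffer with saponin/triton/SYBR Green I, o/n RT dark; FI 485/535; norm. to artemisinin (0.29 uM) and DMSO.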
# PC26 = experiment: as above; conditions: P. falciparum in erythrocytes, SYBR Green DNA, 72 h; series mostly up to 28.7 µM
# Outline: as §1
# PC49 = experiment: as above; conditions: P. falciparum in erythrocytes, SYBR Green DNA, 72 h; series mostly up to 28.7 µM
# Outline: as §1
# SC27B = experiment: as above; conditions: P. falciparum in erythrocytes, SYBR Green DNA, 72 h; series mostly up to 28.7 µM
# Outline: as §1
# TAB165 = experiment: as above; conditions: P. falciparum in erythrocytes, SYBR Green DNA, 72 h; series mostly up to 28.7 µM
# Outline: as §1
# CRL-7250 = normal cell line; experiment: Cytotoxic Profiling of Annotated Libraries Using Quantitative High-Throughput Screening (AID 1296008); conditions: Five cell lines viability, CellTiter-Glo ATP luminescence, 48-72 h; max response: hits give low values
# Outline: (§2)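 Cytotoxicity was measured as CellTiter-Glo ATP luminescence, read after 10 min at room temperature. Compound treatment of the cells lasted 48 or 72 hr at 37 degrees Celsius in a qHTS format.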
# HEK293 = experiment: as above; conditions: Five cell lines viability, CellTiter-Glo ATP luminescence, 48-72 h; max response: hits give low values
# Outline: as §2
# HaCat [1] = experiment: as above; conditions: Five cell lines viability, CellTiter-Glo ATP luminescence, 48-72 h; max response: hits give low values
# Outline: as §2
# KB-3-1 = experiment: as above; conditions: Five cell lines viability, CellTiter-Glo ATP luminescence, 48-72 h; max response: hits give low values
# Outline: as §2
# NIH3T3 = experiment: as above; conditions: Five cell lines viability, CellTiter-Glo ATP luminescence, 48-72 h; max response: hits give low values
# Outline: as §2
# HACAT [2] = experiment: qHTS assay to identify novel small-molecules to repurpose for Merkel cell carcinoma treatment (AID 1296009); conditions: MCC and control cell lines, CellTiter-Glo viability, 72 h; at 44.8 µM (top of the series) unless noted
# Outline: (§3)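 72 hr, 37 degree celsius; NPC 8-pt / MIPE 11-pt dose response; compound pinned in DMSO; CellTiter-Glo, 10 min RT, luminescence; normalized to no-cell and DMSO controls.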
# MCC-13 = experiment: as above; conditions: MCC and control cell lines, CellTiter-Glo viability, 72 h; series mostly up to 46 µM
# Outline: as §3
# MKL-1 = experiment: as above; conditions: MCC and control cell lines, CellTiter-Glo viability, 72 h; series mostly up to 46 µM
# Outline: as §3
# MCC-26 = experiment: as above; conditions: MCC and control cell lines, CellTiter-Glo viability, 72 h; series mostly up to 46 µM
# Outline: as §3
# MKL-2 = experiment: as above; conditions: MCC and control cell lines, CellTiter-Glo viability, 72 h; series mostly up to 46 µM
# Outline: as §3
# TAB109 = experiment: qHTS profiling for inhibitors of Plasmodium falciparum proliferation (AID 504749); conditions: P. falciparum in erythrocytes, SYBR Green DNA, 72 h; series mostly up to 28.7 µM
# Outline: as §1
# TAB113 = experiment: as above; conditions: P. falciparum in erythrocytes, SYBR Green DNA, 72 h; series mostly up to 28.7 µM
# Outline: as §1
# W2 = experiment: as above; conditions: P. falciparum in erythrocytes, SYBR Green DNA, 72 h; series mostly up to 28.7 µM
# Outline: as §1
# Also: nearly all actives have a fitted effect of over 60% in size.
# Potency is read from the fitted curve at half-maximal effect.
structure (smiles),measurement,setting,value
N#CC(C#N)=Cc1ccc(O)c(O)c1,Potency,PC15,inactive
same,Potency,PC26,inactive
same,Potency,PC49,inactive
same,Potency,SC27B,inactive
same,Potency,TAB165,inactive
same,max response,CRL-7250,-16.4%
same,max response,HEK293,-18.8%
same,outcome,HaCat [1],inactive
same,max response,KB-3-1,1.48%
same,max response,NIH3T3,-19.5%
same,outcome,HACAT [2],inactive
same,Potency,MCC-13,inactive
same,Potency,MKL-1,7.5 µM (active)
Cn1cc(C2=C(c3cn(C4CCN(Cc5ccccn5)CC4)c4ccccc34)C(=O)NC2=O)c2ccccc21,max response,CRL-7250,-3.19% and -9.47%
same,max response,HEK293,-3.71% and -0.888%
same,max response,HaCat [1],-7.11%
same,max response,KB-3-1,7.73% and 20.1%
same,outcome,NIH3T3,inactive
same,Potency,MCC-13,inactive
same,Potency,MCC-26,inactive
same,Potency,MKL-1,inactive
same,Potency,MKL-2,inactive
O=P1(NCCCl)OCCCN1CCCl (stereo not drawn),Potency,PC15,inactive
same,Potency,PC26,inactive
same,Potency,PC49,inactive
same,Potency,SC27B,inactive
same,Potency,TAB109,inactive
same,Potency,TAB113,inactive
same,Potency,TAB165,inactive
same,max response,CRL-7250,-12.2%
same,max response,HEK293,3.55%
same,outcome,HaCat [1],inactive
same,max response,KB-3-1,0.482% and 4.18%
same,max response,NIH3T3,-11.2% and -20.7%
same,outcome,HACAT [2],inactive
same,Potency,MCC-13,inactive
same,Potency,MKL-1,inactive
same,Potency,MKL-2,inactive
CCCN1CCC[C@@H]2Cc3[nH]ncc3C[C@H]21,Potency,PC26,inactive
same,Potency,W2,inactive
same,max response,CRL-7250,4.64%
same,max response,HEK293,-0.855%
same,max response,KB-3-1,-4.95%
same,outcome,NIH3T3,inactive
same,Potency,MCC-13,inactive
same,Potency,MKL-1,inactive
same,Potency,MKL-2,inactive
C[C@@H]1O[C@@H](O[C@H]2C[C@@H](O)[C@]3(CO)[C@H]4[C@H](O)C[C@]5(C)[C@@H](C6=CC(=O)OC6)CC[C@]5(O)[C@@H]4CC[C@]3(O)C2)[C@H](O)[C@H](O)[C@H]1O,Potency,CRL-7250,29.6 nM (active) and 84.1 nM (active) and 89.3 nM (active)
same,Potency,HEK293,46.9 nM (active) and 94.4 nM (active) and 70.9 nM (active)
same,Potency,HaCat [1],266 nM (active) and 142 nM (active)
same,Potency,KB-3-1,52.6 nM (active) and 46.1 nM (active) and 112 nM (active)
same,outcome,NIH3T3,inactive
same,Potency,MCC-26,235 nM (active)
same,Potency,MKL-1,148 nM (active) and 119 nM (active)
same,Potency,MKL-2,118 nM (active)
N[C@@H]1C[C@H]1c1ccccc1,max response,CRL-7250,-2.94%
same,max response,HEK293,-4.85%
same,outcome,HaCat [1],inactive
same,max response,KB-3-1,-0.335%
same,max response,NIH3T3,3.17%
same,outcome,HACAT [2],inactive
same,Potency,MCC-13,inactive
same,Potency,MCC-26,inactive
same,Potency,MKL-1,inactive
same,Potency,MKL-2,inactive
Cc1ncc(CNC(=O)N(CCCl)N=O)c(N)n1,Potency,PC15,inactive
same,Potency,PC26,inactive
same,Potency,PC49,inactive
same,Potency,SC27B,inactive
same,Potency,TAB109,inactive
same,Potency,TAB113,inactive
same,Potency,TAB165,inactive
same,Potency,W2,inactive
same,max response,CRL-7250,0.0102%
same,max response,HEK293,2.72%
same,max response,KB-3-1,2.09%
same,max response,NIH3T3,-2.43%
same,Potency,MCC-13,inactive
same,Potency,MKL-1,inactive
same,Potency,MKL-2,inactive
Cc1cccc(C)c1NC1=NCCCS1,Potency,PC15,inactive
same,Potency,SC27B,inactive
same,Potency,TAB113,inactive
same,Potency,W2,4.26 µM (active)
same,max response,CRL-7250,-7.18%
same,max response,HEK293,-6.53%
same,max response,HaCat [1],-7.27%
same,max response,KB-3-1,-1.86%
same,max response,NIH3T3,1%
same,Potency,MCC-13,inactive
same,Potency,MCC-26,inactive
same,Potency,MKL-1,inactive
same,Potency,MKL-2,inactive
CC[C@@H](CO)NC(=O)[C@@H]1C=C2c3cccc4[nH]cc(c34)C[C@H]2N(C)C1,Potency,PC15,inactive
same,Potency,PC26,inactive
same,Potency,PC49,inactive
same,Potency,SC27B,inactive
same,Potency,TAB109,inactive
same,Potency,TAB113,inactive
same,Potency,TAB165,inactive
same,Potency,W2,inactive
same,max response,CRL-7250,-1.45%
same,max response,HEK293,-3.34%
same,max response,HaCat [1],-5.68%
same,max response,KB-3-1,37.2%
same,max response,NIH3T3,-3.83%
same,Potency,MCC-13,inactive
same,Potency,MCC-26,inactive
same,Potency,MKL-1,inactive
same,Potency,MKL-2,inactive
C#CCOC(C(=O)OCCN(C)C)(c1ccccc1)c1ccccc1,Potency,PC15,inactive
same,Potency,PC26,inactive
same,Potency,PC49,inactive
same,Potency,SC27B,inactive
same,Potency,TAB113,inactive
same,Potency,TAB165,inactive
same,max response,CRL-7250,-6.32%
same,max response,HEK293,-8.54%
same,outcome,HaCat [1],inactive
same,max response,KB-3-1,-0.159%
same,outcome,NIH3T3,inactive
same,outcome,HACAT [2],inactive
same,Potency,MCC-13,inactive
same,Potency,MCC-26,inactive
same,Potency,MKL-1,inactive
same,Potency,MKL-2,inactive
OCCOc1ccccc1,Potency,PC15,inactive
same,Potency,PC26,inactive
same,Potency,PC49,inactive
same,Potency,SC27B,inactive
same,Potency,TAB109,inactive
same,Potency,TAB113,inactive
same,Potency,TAB165,inactive
same,Potency,W2,inactive
same,max response,CRL-7250,3.79%
same,max response,HEK293,1.79%
same,outcome,HaCat [1],inactive
same,max response,KB-3-1,1.69% and -18.4%
same,max response,NIH3T3,0.364%
same,outcome,HACAT [2],inactive
same,Potency,MCC-13,inactive
same,Potency,MKL-1,inactive
same,Potency,MKL-2,inactive
CC[N+]1(C)CCCC(OC(=O)C(O)(c2ccccc2)c2ccccc2)C1 (stereo not drawn),Potency,PC15,inactive
same,Potency,PC26,inactive
same,Potency,PC49,inactive
same,Potency,SC27B,inactive
same,Potency,TAB109,inactive
same,Potency,TAB113,inactive
same,Potency,TAB165,inactive
same,Potency,W2,inactive
same,max response,CRL-7250,2.5%
same,max response,HEK293,-9.88%
same,max response,HaCat [1],1.89%
same,max response,KB-3-1,3.82%
same,outcome,NIH3T3,inactive
same,Potency,MCC-13,inactive
same,Potency,MKL-1,inactive
same,Potency,MKL-2,inactive
CC[C@@H](CO)NC(=O)[C@@H]1C=C2c3cccc4c3c(cn4C)C[C@H]2N(C)C1,max response,CRL-7250,4.07%
same,max response,HEK293,-25.3%
same,outcome,HaCat [1],inactive
same,max response,KB-3-1,-9.77%
same,max response,NIH3T3,2.49%
same,outcome,HACAT [2],inactive
same,Potency,MCC-13,inactive
same,Potency,MCC-26,inactive
same,Potency,MKL-1,21.1 µM (active)
